Bioassay records (PubChem BioAssay)
Sampled rows, rich in hits. Any-hit rate of the full collection: about 12%.
Sfp PPTase inh = inhibitors of Bacillus subtilis Sfp phosphopantetheinyl transferase. Potency, µM, for the others: largest response in the series, negative = inhibition, usual class: inhibitors. 3.5% of 310,000 active. AID 1490. Biochemical Sfp PPTase activity, qHTS. Q9F4F7;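 note: the enzyme is Sfp with the accession as filed and its product quenches rhodamine fluorescence; 0% = enzyme reaction without inhibitor and -100% = no enzyme wells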
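With Hepes-Na pH 7.6 buffer containing 10 mM MgCl2, Sfp (15 nM) modified BHQ-2-YbbR (12.5 uM) using rhodamine-CoA (5 uM). Two reads 30 minutes apart at 525/598 nm yielded each well's rate.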
HP1b binding inh = blocks HP1-beta chromodomain binding to methylated histone tails. P83916. AlphaScreen HP1-beta / biotin-H3K9me3 peptide binding. Potency, µM (doses to about 114 µM), for inactives: at the highest dose activity change, negative = inhibition, usual class: inhibitors. 0.56% of 390,000 active; note: nearly all actives have a fitted effect of over 70% in size
Target sequence (P83916 whole entry, looked up): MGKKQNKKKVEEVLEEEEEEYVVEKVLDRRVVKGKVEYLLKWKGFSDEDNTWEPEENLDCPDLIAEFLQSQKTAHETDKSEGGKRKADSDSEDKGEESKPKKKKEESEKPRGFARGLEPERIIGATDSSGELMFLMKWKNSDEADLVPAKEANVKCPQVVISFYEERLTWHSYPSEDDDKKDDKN
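AlphaScreen: HP1-beta (50 nM) preformed 30 min with biotin-H3(1-18)K9me3 peptide (50 nM) in PBS pH 7.4, 0.01% Tween-20. Compound added for 30 min at RT, then streptavidin donor/nickel chelate acceptor beads (10 ug/mL) for 30 min.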
JMJD2A Tudor inh = inhibitors of human JMJD2A Tudor domain; AID 504339; AlphaScreen JMJD2A-Tudor / H3K4me3 peptide binding; 4.4% of 390,000 active; Potency, µM (doses to about 114 µM), inactives show at the highest dose activity change, negative = inhibition, usual class: inhibitors; note: % is set by controls: 0 for no effect and ±100 for the full control effect; nearly all actives have a fitted effect of over 50% in size
BAZ2B block = blocks human BAZ2B | Potency, µM (titrated, usually from 114 µM), for inactives: at the highest dose activity change, negative = inhibition, usual class: inhibitors | AlphaScreen BAZ2B-H3K14Ac peptide displacement | Q9UIF8 | 4.4% of 360,000 active; note: % is set by controls: 0 for no effect and ±100 for the full control effect; nearly all actives have a fitted effect of over 60% in size
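Protein-peptide AlphaScreen: BAZ2B 50 nM, b-H3K14Ac 50 nM, 1x PBS pH 7.4 + 0.01% Tween-20. Preincubation 30 min RT; cpd 30 min RT (top 110 uM); beads 20 min RT, light-protected.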
G9a block = G9a (human) methyltransferase inhibition. Q96KQ7. G9a H3K9 monomethylation, AlphaScreen, 2 h. Potency, µM (doses to about 102 µM), for the others: at the top dose activity, negative = inhibition, usual class: inhibitors. 8.8% of 350,000 active; note: % is set by controls: 0 for no effect and ±100 for the full control effect; nearly all actives have a fitted effect of over 75% in size
Target sequence (Q96KQ7 913-1193 limits assumed): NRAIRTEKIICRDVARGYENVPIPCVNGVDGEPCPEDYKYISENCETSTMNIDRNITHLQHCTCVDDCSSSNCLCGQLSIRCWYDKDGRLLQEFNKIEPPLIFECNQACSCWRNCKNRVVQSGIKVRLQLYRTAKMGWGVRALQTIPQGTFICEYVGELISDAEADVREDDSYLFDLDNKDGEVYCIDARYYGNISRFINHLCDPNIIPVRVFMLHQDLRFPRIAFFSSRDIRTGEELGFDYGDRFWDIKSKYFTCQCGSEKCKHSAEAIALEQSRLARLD
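Chemiluminescent proximity detection of H3K9 monomethylation, read after 10 min bead incubation in the dark. Reaction: 20 nM G9a, 500 nM biotin-H3K9 peptide, 20 uM SAM cofactor, 2 h, room temperature, following 15 min enzyme-compound preincubation.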
Active calls of the source: *; ? = inconclusive; nt = no result given; [ ] = another dose, or the depositor's remark. Calls come from the whole dose curve; as a rule, active = well fitted curve in the direction sought with a large enough effect; inconclusive = small, poorly fitted or top-dose-only effect, or another doubt; inactive = no such curve, though single readings can be large; an effect the other way counts as inactive or inconclusive. Potency is the fitted concentration of half-maximal effect.

SMILES | Sfp PPTase inh | HP1b binding inh | JMJD2A Tudor inh | BAZ2B block | G9a block
CNC(=O)c1ccc(NC(=O)CCNC(=O)Nc2ccccc2)cc1 | nt | 38% | -1% | -2% | 45µM*
CCN1CCN(C(C)C(=O)Nc2c(C)n(C)n(-c3ccccc3)c2=O)CC1 (stereo unspecified) | ? | ? | 7.9µM* | 50µM* | 11µM*
CCCCc1nn2c(=O)cc(COC(=O)c3ccc4c(c3)OCO4)nc2s1 | nt | -27% | -22% | -1% | 4%[59 µM]
CCCCS(=O)(=O)N1CCCC(C(=O)NCC2CCCO2)C1 (stereo unspecified) | 29% | 12% | -12% | 5% | 72%
Fc1ccc(C(c2nnnn2Cc2ccco2)N2CCN(C3CCCCC3)CC2)cc1 (stereo unspecified) | 14% | 21% | -2% | 0% | -9%[12.7 µM]
O=C(CCCN1C(=O)/C(=C/c2ccc3c(c2)OCO3)SC1=S)Nc1ccc(C(=O)O)cc1 | 8% | -2% | ? | -18% | 28%
CC(C)Oc1ccc(CNC(=O)C2CCN(C(=O)N3CCOc4ccc(Cl)cc43)CC2)cc1 | nt | -4% | -36% | -14% | ?
Cc1cc(S(=O)(=O)Nc2ccc(N(C)C)cc2)c(C)s1 | -11% | -18% | 50µM* | 45µM* | ?
CCC1CCCCN1C(=O)CSc1n[nH]c(-c2ccccc2)n1 (stereo unspecified) | nt | 19%[57 µM] | 3% | 0% | -30%[59 µM]
COCCN(C(=O)CSc1nnc(-c2ccc(C(C)(C)C)cc2)n1N)c1c(N)n(CC(C)C)c(=O)[nH]c1=O | nt | 40% | -4% | 5% | 40µM*
CC(C)c1ccccc1NC(=O)c1cnccn1 | -4% | 32% | -8% | -3% | -14%[12.7 µM]
CC1=CC(C)(C)Nc2ccc(C)cc21 | 45µM* | 7% | ? | 50µM* | 45µM*
NC(=O)c1c(NC(=S)Nc2ccccc2)sc2c1CCCC2 | 56µM* | -25% | ? | -31% | 6.3µM*
COc1cc(CNc2ccc3[nH]c(=O)[nH]c3c2)ccc1OCc1ccc(Cl)cc1 | -13% | 12% | -21% | -12% | nt
O=C1OC2(c3ccccc31)c1cc(I)c(O)c(I)c1Oc1c2cc(I)c(O)c1I | 14µM* | nt | nt | 10µM* | ?
O=C(Nc1ccc(OC(F)(F)F)cc1)C1CCCCN1S(=O)(=O)c1ccccc1 (stereo unspecified) | nt | 43% | -3% | 1% | 19%
COc1cc2c(cc1OC)C1O[C@](c3ccsc3)(C2)Oc2cc(C)n(Cc3ccccc3)c(=O)c21 | 7% | nt | nt | 4µM* | 13%[2.33 µM]
Cc1c(Cl)cccc1NC(=S)N=Nc1c(O)n(CN2CCOCC2)c2ccccc12 | 0% | 1% | ? | ? | ?
Cc1ccc(/C=C/C(=O)Nc2ccc(Oc3ccccc3)cc2)o1 | 28µM* | ? | -33% | ? | 11µM*
CN1CCN(C(=S)Nc2cc([N+](=O)[O-])ccc2Cl)CC1 | -29% | -4% | ? | -28% | 3.2µM*
CC/C(=N\NC(C)=O)c1ccc(OC(F)F)cc1 | 25% | nt | nt | -4% | 5%
CN1CCN(CCC(=O)N/N=C/c2ccccn2)CC1 | -38% | 7% | 7.9µM* | ? | 1.3µM*
CC(=O)Nc1ccc(S(=O)(=O)Nc2ncccn2)cc1 | 6% | 14% | -16% | nt | 17%[59 µM]
Clc1ccc(C2=Nn3c(nnc3-c3cccnc3)SC2)s1 | 12% | 36% | -19% | 1% | ?
Cn1c(N)c(C(=O)Nc2ccccc2)c(=O)[nH]c1=O | nt | 27% | -12% | nt | nt
SMILES | Sfp PPTase inh | HP1b binding inh | JMJD2A Tudor inh | BAZ2B block | G9a block
COc1ccccc1C1NC=C([N+](=O)[O-])C=C1[N+](=O)[O-] (stereo unspecified) | ? | ? | ? | 45µM* | 3.5µM*
Cc1ncc(CO)c(/C=N/NC(=S)Nc2ccc(F)cc2)c1O | -17% | ? | 40µM* | 3.2µM* | -152%[59 µM]
Cc1ccc2oc(C(=O)N(C)Cc3ccc(C)o3)c(C)c2c1 | 10µM* | -14% | ? | -16%[57.1 µM] | 8.9µM*
CC(=O)c1cccc(NC(=O)c2cc(=O)[nH]c3ccc(S(=O)(=O)N4CCOCC4)cc23)c1 | nt | 15% | -4% | nt | nt
NCCCC[C@@H]1NC(=O)c2cc([N+](=O)[O-])cc(I)c2SC[C@@H](C(=O)NCC(N)=O)NC(=O)CNC1=O | 26% | 50% | -22% | -9% | 32µM*
COC(=O)CN1C(=O)S/C(=C/c2cc(C)n(C)c2C)C1=O | 12% | -21% | ? | ? | ?
CC(C)c1c(Cl)c(O)c(-c2ccccc2)c(=O)n1-c1ccc(F)cc1 | ? | -15% | 20µM* | -11% | 45µM*
CCc1noc(C)c1C(=O)N1CCN(S(=O)(=O)c2ccc(C(C)=O)cc2)CC1 | nt | 12% | -10% | 11% | 40µM*
CC1CCCN(S(=O)(=O)c2cc(C(=O)NCc3ccccc3Cl)n(C)c2)C1 (stereo unspecified) | nt | 18%[57 µM] | -26% | -19% | 4%[59 µM]
NC(=O)C(CC(=O)O)NC(=O)[C@@H]1CCCNc2c(I)cc([N+](=O)[O-])cc2C(=O)N[C@@H](CO)C(=O)N[C@@H](Cc2ccc(O)cc2)C(=O)N1 (stereo partly specified) | -10% | 14% | ? | -26% | 50µM*
COc1ccc(-c2onc(C)c2C)cc1S(=O)(=O)NCCc1ccco1 | 5% | -19% | ? | 50µM* | ?
CSCCC(NC(=O)c1cccc(C)c1)C(=O)Nc1sccc1C(N)=O (stereo unspecified) | -1% | 17% | -17% | -30% | 50µM*
O=C(Nc1ccc(Cl)cc1)Nc1ccccc1CC[N+](=O)[O-] | -3% | -8% | 22µM* | -28% | -43%
COc1ccc(C)cc1N=Nc1ccc(O)c2ncccc12 | 5% | 7.9µM* | 8.9µM* | 18µM* | 10µM*
COc1cc(OC)c(NC(=O)C(c2ccccc2)N2Cc3ccccc3C2=O)cc1Cl (stereo unspecified) | nt | 8% | -33% | ? | ?
Cc1ccc(NS(=O)(=O)c2cc3c(cc2N(C)C)CCC(=O)N3)cc1C | nt | nt | -35% | nt | nt
Cc1nc2ccccn2c1-c1csc(Nc2cccc(O)c2)n1 | 10% | -9% | -35% | -5% | nt
CCn1c(SCC(=O)c2c(N)n(C3CC3)c(=O)[nH]c2=O)nnc1-c1ccccc1OC | nt | 27% | -18% | 4% | 2µM*
Cc1ccc(C(=O)O)cc1NC(=S)NC(=O)c1ccc([N+](=O)[O-])c(C)c1 | ? | 6% | -6% | ? | 50µM*
COC(=O)[C@@]1(Cc2ccccc2)[C@H]2c3cc(C(=O)N(C)C)n(Cc4c(CO)[nH]cc(C)c4=O)c3C[C@H]2CN1C(=O)c1ccccc1 | 14% | nt | nt | nt | nt
Cc1ccccc1N=Nc1ccc(O)c2ncccc12 | 3% | ? | ? | 7.9µM* | ?
CCCCNC(=S)Nc1ccc2nc(N3CCN(CC)CC3)cc(C)c2c1 | -13% | 12% | ? | ? | ?
CCC1(C)Cc2c(sc(NC(=S)NC(=O)c3ccccc3)c2C#N)CO1 (stereo unspecified) | -26% | -14% | -27% | -31% | 45µM*
CCn1c(CNC(=O)C23CC4CC(CC(C4)C2)C3)nnc1SCC(=O)Nc1ccc(C)cc1 | nt | 23% | -3% | -12% | 2%[59 µM]
CC(Sc1ccccc1)C(=O)NNC(=O)c1csc(N2CCOCC2)n1 (stereo unspecified) | nt | 36% | -4% | 3% | 12%
